GDH-TPI counter-1 – GDH-TPI coupled enzyme inhibition counter-screen; inhibition, % at 4.8 µM; 360,000 compounds, 1.2% hits; GDH-TPI coupled enzyme counterscreen, NADH absorbance; in the data active = inhibition above about 30%;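 also: 0% = DMSO wells and 100% = wells lacking the enzyme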
DUSP3 inh – inhibitors of human VHR1 phosphatase (DUSP3). inhibition, % at 13.3 µM. AID 1654. 290,000 compounds, 0.52% hits. recombinant VHR phosphatase, pNPP absorbance. P51452; in the data active = inhibition above about 50%
Target sequence (P51452 whole entry, looked up): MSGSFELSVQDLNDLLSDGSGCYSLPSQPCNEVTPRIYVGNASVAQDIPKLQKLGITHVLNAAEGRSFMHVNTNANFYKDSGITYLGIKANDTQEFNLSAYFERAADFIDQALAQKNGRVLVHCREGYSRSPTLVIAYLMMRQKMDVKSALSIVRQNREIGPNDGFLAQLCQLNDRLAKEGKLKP
Mtb bLac sens – beta-lactam sensitization of Mtb H37Rv; M. tuberculosis H37Rv growth with meropenem, percent inhibition; inhibition, % at 25 µM; 330,000 compounds, 0.27% hits; call rule not given here;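 also: growth measured after seven days incubation then overnight dye step; 0% = bacteria only wells and 100% = bacteria with antibiotic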
Mtb hypoxia inh – Mtb hypoxia fluorescent reporter inhibition. M. tuberculosis hypoxia-regulated fluorescent reporter, fluorescence. fluorescence inhibition, % (no concentration beside the values). 300,000 compounds, 0.1% hits; in the data active = fluorescence inhibition mostly above about 23%, no sharp cut-off; inactive = mostly below about 17%
FBA Mtb inh – inhibits M. tuberculosis FBA enzyme; 360,000 compounds, 2.3% hits; P9WQA3; AID 588726; inhibition, % at 1 µM; purified M. tuberculosis FBA, fluorescence read-out;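 also: 0% = vehicle and 100% = reference inhibitor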
Target sequence (P9WQA3 whole entry, looked up): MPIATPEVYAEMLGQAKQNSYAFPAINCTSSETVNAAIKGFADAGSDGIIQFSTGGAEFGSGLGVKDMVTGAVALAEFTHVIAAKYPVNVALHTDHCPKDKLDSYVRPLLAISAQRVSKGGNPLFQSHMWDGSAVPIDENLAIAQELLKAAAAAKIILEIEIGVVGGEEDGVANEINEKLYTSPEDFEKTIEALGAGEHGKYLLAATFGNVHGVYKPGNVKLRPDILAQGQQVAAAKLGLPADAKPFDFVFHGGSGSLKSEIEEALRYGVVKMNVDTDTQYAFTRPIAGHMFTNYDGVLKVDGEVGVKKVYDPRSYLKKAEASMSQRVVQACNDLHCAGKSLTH
Mtb FBA confirm – Mtb FBA inhibition, confirmed. shares compounds with FBA Mtb inh. purified M. tuberculosis FBA, fluorescence read-out. inhibition, % at 1 µM. 5,600 compounds, 78% hits. AID 651616;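 also: 0% = vehicle wells and 100% = reference inhibitor wells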
GDH-TPI counter-2 – GDH-TPI inhibition counter-screen for FBA inhibitors. shares compounds with FBA Mtb inh. GDH-TPI coupled enzyme counterscreen, fluorescence. inhibition, % at 1 µM. 5,600 compounds, 81% hits; in the data active = inhibition above about 10%
GDH-TPI DR – inhibits GDH-TPI coupling enzymes in dose response. shares compounds with FBA Mtb inh. GDH-TPI coupled enzyme assay, fluorescence, artifact counterscreen. IC50, µM. 170 compounds, 79% hits; call rule not given here
The depositor's hits bear a star; · = no result shown; + = active, no number. Hits are enriched below; roughly 3.6% of the tested compounds scored in any of these assays. Rule as the data show it, unless noted: active = inhibition above about 27%; inactive = the rest.

SMILES | GDH-TPI counter-1 | DUSP3 inh | Mtb bLac sens | Mtb hypoxia inh | FBA Mtb inh | Mtb FBA confirm | GDH-TPI counter-2 | others
C#CCOC(=O)/C(=C/C=C/c1ccccc1)NC(=O)c1ccccc1 | 23 | 2 | 98 | 6 | -2 | · | ·
Cc1nc2cc(C(=O)O)ccc2s1 | 8 | 5 | 6 | 4 | -3 | · | ·
COc1ccc(C2=NN(C(=O)CSC3=NN4CCCC(=O)N=C4S3)C(c3cccc(OC)c3OC)C2)cc1 (stereo unspecified) | 12 | 6 | -9 | 8 | -1 | · | ·
O=C(CCCN1C(=O)c2cccc3cccc(c23)C1=O)NC1CCS(=O)(=O)C1 (stereo unspecified) | 9 | 22 | -7 | -2 | 40* | 56* | 57*
NC(=NOC(=O)c1ccc(Cl)cc1[N+](=O)[O-])c1cccnc1 | · | · | · | 15 | · | · | ·
CC(=NOCON=C(C)c1ccc(F)cc1F)c1ccc(F)cc1F | · | · | · | 11 | · | · | ·
COCCN1CCn2c(nc3cc(NC(=O)c4cccs4)ccc32)C1 | 24 | -10 | 1 | 7 | 0 | · | ·
Cc1nc2ccc(NC(=O)CCS(=O)(=O)c3ccccc3)cc2s1 | 7 | 17 | 85 | -4 | 2 | · | ·
Cc1ccccc1NC(=O)Cn1c(C)nc2ccc(N)cc2c1=O | 10 | 12 | -17 | 10 | 61* | 17 | 0 | GDH-TPI DR=2.8*
C/C(N)=C(/C#N)C(=O)COC(=O)c1ccccc1O | -1 | 0 | -2 | 9 | -3 | · | ·
CN(C)S(=O)(=O)n1cc(/C=C(\NC(=O)c2ccccc2F)C(=O)NCCN2CCOCC2)c2ccccc21 | 12 | · | · | · | 4 | · | ·
COC(=O)C1=C(c2ccc(F)cc2OCc2ccccc2)CC2CCC1N2C(=O)NCCCOC(C)C (stereo unspecified) | · | · | · | 9 | · | · | ·
O=c1cc(-c2cccnc2)oc2c1ccc1ccccc12 | 0 | 34 | 94 | · | 45* | + | 186*
Fc1cccc(NC(=S)NNc2c3ccccc3nc3ccccc23)c1 | 10 | -2 | · | 4 | 50* | 187* | 132*
COc1cc(C=NNC(=O)c2ccc(O)cc2)ccc1OCC(=O)N1CC(C)OC(C)C1 (stereo unspecified) | · | · | · | 12 | · | · | ·
O=C(NN=Cc1ccc2c(c1)OCO2)c1ccccc1 | 38* | · | · | 13 | -1 | · | ·
O=C(c1ccc(Cl)cc1)N1CCC2(CC1)OCCO2 | -1 | 11 | -2 | -7 | 2 | · | ·
C=CCNc1nc(Nc2ccc(-c3nc4ccccc4o3)cc2)nc(N2CCOCC2)n1 | 35* | -21 | 7 | 14 | 97* | 19 | -4 | GDH-TPI DR=0.49*
CC1=C(C)C(=O)N(C(C)CCc2ccccc2)C1=O (stereo unspecified) | 8 | 4 | -2 | 10 | 40* | 89* | 75*
CCN(Cc1ccccc1)c1ccc(/C=N/N2CCOCC2)cc1 | 28 | 6 | 4 | · | 1 | · | ·
CCN(CC)Cc1c(O)ccc2c(=O)c(Oc3ccccc3OC)coc12 | 10 | 4 | -3 | 2 | 71* | + | +
O=C(CN(c1ccccn1)S(=O)(=O)c1ccc(F)cc1)Nc1ccc(F)cc1F | 6 | 5 | 6 | -3 | 35* | 117* | 90*
COC(=O)C1=C(c2cc3ccccc3o2)CC2CCC1N2C(=O)NC1CCCCC1 (stereo unspecified) | · | · | · | 1 | · | · | ·
CCn1c(/C=N/n2cnnc2)nc2ccccc21 | 47* | 36 | 7 | · | 28* | 116* | 83*
COc1ccc(C(C)=NNS(C)(=O)=O)c(OC)c1 | · | · | · | 8 | · | · | ·
SMILES | GDH-TPI counter-1 | DUSP3 inh | Mtb bLac sens | Mtb hypoxia inh | FBA Mtb inh | Mtb FBA confirm | GDH-TPI counter-2 | others
CCOC(=O)c1[nH]c2ccc(OCC)cc2c1NC(=O)CN1CCCC(C)C1 (stereo unspecified) | 8 | -29 | 1 | · | 38* | 49* | 47*
Cc1cc(C)c(OCCCNC2CCCC2)c(Br)c1 | 6 | 34 | -8 | 17 | 67* | + | +
Cc1ccc(/C=C\c2nccc3c2[nH]c2ccccc23)cc1 | 1 | 26 | 96 | -5 | 86* | 174* | 135*
Nc1c(Br)cc2c3c(cccc13)-c1ccccc1-2 | · | · | · | -5 | · | · | ·
CCN(CC)C(=O)[C@H]1C[C@H](CC(=O)NCCCOC)C(=O)N2CCc3c([nH]c4cc(-c5ccco5)ccc34)[C@]12C | 7 | · | · | -2 | 43* | 59* | 31*
Cc1cccn2c(=O)c3cc(C(N)=S)c(=N)n(CCCN4CCOCC4)c3nc12 | -1 | 10 | -3 | -8 | 57* | 56* | 55*
c1ccc2[nH]c(-c3cscn3)nc2c1 | 7 | -11 | -3 | 5 | 3 | · | ·
CC(=O)OC[C@H]1O[C@@H](Sc2cccc3cccnc23)[C@H](OC(C)=O)[C@@H](OC(C)=O)[C@H]1OC(C)=O | -1 | -13 | -10 | 5 | 35* | 67* | 83*
CCN(CC)c1ccc(C=NNC(=O)c2cccc(S(=O)(=O)N3CCOCC3)c2)cc1 | · | · | · | -5 | · | · | ·
N#CC(=Cc1c(N(Cc2ccccc2)Cc2ccccc2)nc2ccccn2c1=O)C(N)=O | · | · | · | -5 | · | · | ·
CCCCc1cc(=O)oc2cc(C)cc(OCC(=O)N[C@@H](CSCc3ccccc3)C(=O)O)c12 | 10 | 49 | 0 | · | 46* | 128* | 99*
C#CCOCCOCCOCCNc1nc(N2CCOCC2)nc(N2CCN(C(=O)C(CCCCN)n3cc(CN)nn3)CC2)n1 (stereo unspecified) | · | · | · | 10 | · | · | ·
COc1ccccc1C1C(=C(O)c2ccccc2)C(=O)C(=O)N1CCO (stereo unspecified) | · | · | · | 14 | · | · | ·
COc1ccccc1-c1c(C)oc2cc(OC(=O)c3ccco3)ccc2c1=O | 1 | 3 | 1 | 6 | 36* | 15 | 1 | GDH-TPI DR=4.5*
C=C(C)CNC(=S)NN=C(C)c1ccc(-n2ccnc2)cc1 | · | · | · | 9 | · | · | ·
CC1CCCC(C)N1NC(=S)Nc1ccc(OC(F)F)cc1 (stereo unspecified) | 8 | -3 | -8 | 1 | 55* | 60* | 53*
S=C(c1ccc(-c2ccc(Br)cc2)o1)N1CCCCC1 | 0 | 39 | 99 | 14 | 59* | 7 | -2
Cc1ccc(C=Nn2cc(-c3ccccc3)[nH]c2=S)s1 | · | · | · | 4 | · | · | ·
NC(=O)c1sc2nc(-c3cccs3)ccc2c1N | 25 | -5 | -3 | 2 | 76* | 62* | 56*
O=C(NN=Cc1ccncc1)c1cc2ccccc2o1 | · | · | · | -1 | · | · | ·
CN1CC2C3C(=O)N(Cc4ccccc4)C(=O)C3[C@](Cc3ccccc3)(C1=O)N2C(=O)c1ccc(Cl)cc1 (stereo partly specified) | · | · | · | 13 | · | · | ·
CCN1CCCC1Cn1cnc2c([nH]c3ccc(OC)cc32)c1=O (stereo unspecified) | -1 | 5 | -10 | 11 | 57* | 157* | 125*
CCCc1nc2oc3c(NCCCN(C)C)ncnc3c2c2c1CCCC2 | 10 | 22 | 2 | 10 | 61* | + | +
O=C(O)CC1c2cc(C(F)(F)F)ccc2S(=O)(=O)N1C1CCCC1 (stereo unspecified) | · | · | · | -2 | · | · | ·

Assay outcomes deposited in PubChem by several laboratories.
